Screening data: PubChem, National Center for Advancing Translational Sciences (NCATS)
D1 ag = Allosteric Agonists of the Human D1 Dopamine Receptor: qHTS. D(1A) dopamine receptor (Homo sapiens), P21728. HEK293 T-REx D1 cells, calcium flux, agonist mode. activation, % at 2 µM. 360,000 tested, 1% active
Target sequence (P21728 whole entry, looked up): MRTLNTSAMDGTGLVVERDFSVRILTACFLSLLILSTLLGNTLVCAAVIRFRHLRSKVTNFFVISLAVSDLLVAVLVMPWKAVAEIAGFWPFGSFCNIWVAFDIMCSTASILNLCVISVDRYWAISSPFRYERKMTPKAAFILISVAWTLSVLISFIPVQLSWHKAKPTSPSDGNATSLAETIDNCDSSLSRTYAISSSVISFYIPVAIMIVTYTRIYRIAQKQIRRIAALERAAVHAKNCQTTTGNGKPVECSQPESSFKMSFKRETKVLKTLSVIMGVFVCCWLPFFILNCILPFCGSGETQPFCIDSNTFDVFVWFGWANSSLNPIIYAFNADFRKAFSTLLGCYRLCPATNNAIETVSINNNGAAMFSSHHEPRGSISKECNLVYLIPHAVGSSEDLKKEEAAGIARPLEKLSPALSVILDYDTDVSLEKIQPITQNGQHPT
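Agonism was scored from calcium flux recorded over 180 s (1 read/s) after pintool compound addition, following a 10-cycle baseline. Cells were inducible force-coupled HEK293 TREx D1, plated overnight at 30 C and loaded with no-wash calcium dye.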
TRHR enhancer = qHTS for Small Molecule Agonists and Allosteric Enhancers of Human TRH Receptor: Primary Screen for Enhancers. Thyrotropin-releasing hormone receptor (Homo sapiens), P34981. TRHR cells, fluo-8 calcium fluorescence, EC20 TRH enhancement. enhancement, % at 2 µM. 360,000 tested, 0.66% active. AID 493056, 2011; in the data active = enhancement above about 30%
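Enhancer read-out: after compound pinning and an initial kinetic agonist-mode read, an EC20 of TRH (10 nM final) was injected and fluo-8 calcium signal (Ex 480/Em 530) followed at 1 s/cycle for 100 cycles in TRHR-expressing cells.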
TRHR ag = qHTS for Small Molecule Agonists and Allosteric Enhancers of Human TRH Receptor: Primary Screen for Agonists. TRHR cells, calcium flux fluo-8, FDSS agonist mode. 360,000 tested, 0.18% active. activation, % at 2 µM. Thyrotropin-releasing hormone receptor (Homo sapiens), P34981
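TRHR-expressing cells, plated overnight in medium with 10% serum, were loaded with fluo-8 calcium dye at room temperature. After a 10 s baseline, library compound was pin-added and calcium release was recorded kinetically (ex 480/em 530) as agonist response.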
D1 antag = Antagonist of Human D 1 Dopamine Receptor: qHTS | activity change, negative = inhibition, % at 10 µM | AID 504652, 2011 | 360,000 tested, 3.2% active | D(1A) dopamine receptor (Homo sapiens), P21728 | HEK293 TREx D1 cells, calcium flux, dopamine EC80; stronger effect = lower value; in the data active = activity change below about -30%
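Antagonism measured as reduced calcium response to an EC80 dopamine addition following 180 s compound pre-read; cells were inducible HEK293 Trex D1 plated overnight at 30 C, read kinetically at 1 cycle/sec.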
D1 potentiator = Potentiators of Human D1 Dopamine Receptor: qHTS. D(1A) dopamine receptor (Homo sapiens), P21728. HEK293 TREx D1 cells, calcium flux, dopamine EC20 potentiation. potentiation, % at 10 µM. 360,000 tested, 0.036% active; in the data active = potentiation above about 30%
Each line names hits and unclear results; the compound was inactive in the other large screens. Shown are actives, neighbours in structure and some others; about 4.7% of the full set was active somewhere. Cut-off read from the data, not from the text of the source, unless noted: active = activation above about 30%; inactive = the rest.

COC1=C(Nc2ccc(OC)cc2)C(=O)c2ccccc2C1=O	none
CC1CCN(CCCOc2ccc(OCc3ccccc3)cc2)CC1	D1 ag 76, D1 antag -40
Cn1c(C(=O)N2CCCC(C(=O)NCc3cccs3)C2)cc2sccc21 (stereo not given)	none
CC1OC2(C)OC(=N)C1(C#N)C(C#N)(C#N)C2c1ccccc1 (stereo not given)	D1 antag -35
O=C(CN1CCc2ccccc2C1)N1CCN(S(=O)(=O)c2ccccc2)CC1	D1 antag -35
COc1ccc(-c2nc(C)c(CCNC(=O)c3c(F)cccc3F)s2)cc1	none
COc1ccc(CNC(=O)CN(CCC(C)C)S(=O)(=O)c2ccc3c(c2)OCCO3)cc1	D1 antag -32
CCc1ccccc1NC(=O)C1(S(=O)(=O)c2ccc(Cl)cc2)CC1	none
COc1ccc(/C(O)=C/c2nc3ccc(C(=O)NCCc4cccc(C)c4)cc3[nH]c2=O)cc1OC	D1 ag 71.1
Cc1cc(C)c2c(CC(=O)Nc3ccc(S(=O)(=O)Nc4nc(C)cc(C)n4)cc3)coc2c1	none
CCc1nc2ccccc2n2c(-c3ccc(C)cc3)c3c(=O)n(C)c(=O)n(C)c3c12	none
COc1ccccc1NS(=O)(=O)c1cccc(C(=O)NN=C2CCCCCC2)c1	none
COc1ccc(NS(=O)(=O)/C=C/c2ccccc2)cc1	none
COc1ccc(C(=O)N[C@H](C(=O)NCC2CCCCC2)C(C)C)cc1	D1 ag 160
Cc1csc2c(N3CCN(C(=O)Nc4ccccc4)CC3)ncnc12	none
COc1ccc(-c2noc(CNC(=O)c3ccccc3Br)n2)cc1	none
Cc1cc(C)c2sc(N(CCCN(C)C)C(=O)CN3C(=O)c4ccccc4C3=O)nc2c1	D1 ag 42
Cc1oc(-c2ccc(Cl)cc2)nc1CSc1nnc(C)n2c1cc1sccc12	none
O=C(O/N=C1/CCCc2occc21)c1ccc(Cl)cc1Cl	D1 antag -32.5
COc1ccccc1Nc1c2c(nc3ccccc13)CCC2	D1 antag -38
Cc1ccc(-c2nc(N)sc2CC(=O)OCC(=O)NCCC(C)C)cc1	D1 antag -57
COc1ccc(S(=O)(=O)N2CCC(C(=O)NCCC3=CCCCC3)CC2)cc1OC	D1 antag -43
N#Cc1ccc(-c2cccs2)nc1SCC(=O)Nc1cccc(C(F)(F)F)c1	none
Cc1ccc(OCCSc2nc(-c3ccccc3C)nc3cc(=O)[nH]n23)cc1Cl	D1 antag -62.4
CCOC(=O)c1c(NC(=O)CSc2nnc(-c3cccnc3)o2)sc(C(C)=O)c1C	D1 antag -35
CCc1ccccc1Nc1nc(N)nc(CSCC(=O)Nc2ccc(C)c(C)c2)n1	none
CC(=O)c1ccc(Nc2cc(C)nc3ccccc23)cc1	none
Cc1ccc(-n2c(SCC(=O)OC(C)C)nnc2-c2ccncc2)cc1	D1 ag 38.1
NNC(=O)C(C(=O)OCc1ccccc1)c1ccccc1 (stereo not given)	none
CC1=CC(C)(C)N=C(Nc2ccc(C)cc2)S1	D1 antag -33
COC(=O)[C@H]1CCCN1C(=O)Nc1cccc(Oc2c(F)c(F)c(F)c(F)c2F)c1	D1 antag -31
Cc1[nH]c2ccccc2c1/C=N/Nc1ccc(F)cc1F	none
O=C(O)CC(c1cccc(C(F)(F)F)c1)N1CCS(=O)(=O)CC1 (stereo not given)	D1 antag -35
S=C(Nc1ccc(Cl)cc1)NC1CC2CCCC(C1)N2C1CC1 (stereo not given)	D1 ag 135, D1 antag -41
C=CCOc1ccccc1CN1CCC(Oc2ccc(C(=O)N3CCCC3)cc2)CC1	none
CCCC1=NN2C(=N)/C(=C\c3cc(C)n(Cc4ccccc4)c3C)C(=O)N=C2S1	D1 ag 150, D1 antag -37
Oc1cccc(Nc2nc(O)c(/C=C3\C=Nc4ccccc43)s2)c1	D1 ag 34.3
Cc1ccc(Nc2c(-c3cccs3)nc3nc(C)cc(C)n23)cc1	none
COc1cc(C(=O)NCCOc2ccc(F)cc2)c(Br)c(OC)c1OC	D1 antag -55
O=C(COc1cccnc1[N+](=O)[O-])N1CCN(S(=O)(=O)c2ccccc2)CC1	none
Cc1oc2cc3oc(=O)c(CC(=O)NCc4ccccc4)c(C)c3cc2c1C	none
Cc1ccc(S(=O)(=O)c2nc(-c3cccs3)oc2SCc2ccc(F)cc2)cc1	none
COc1ccc(C2=C(Nc3ccccc3)c3ccccc3C2=O)cc1	D1 antag -35
CSCc1ccc(C(=O)NCCSc2ccc(Br)cc2)cc1	D1 antag -36.8
COc1cc(C)c(Cl)c(C)c1S(=O)(=O)NC1CC(C)(C)NC(C)(C)C1	TRHR enhancer 39.0
COCCN(Cc1nc2ccccc2c(=O)[nH]1)C(=O)COc1c(C)cc(Cl)cc1C	none
CCc1noc(N)c1C(=O)Nc1ccc(F)c(Cl)c1	D1 antag -36
Cc1nn(CCCC(=O)NCCc2ccccc2)c(=O)c2nn(-c3ccccc3)c(C)c12	D1 antag -36
COCCCNc1nc2c(-c3cccc(Br)c3)nnn2c2ccccc12	none
